High-throughput results: PubChem, several laboratories
Rows were chosen to be rich in hits. Some 1% of all compounds tested hit in one or more screens of this group.
Cdc25B block – inhibitors of human Cdc25B phosphatase | P30305 | recombinant Cdc25B, OMFP fluorescence Ex485/Em525 | inhibition, %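 (compounds tested at 10 µM final in the well)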 | 65,000 tested, 0.1% active | AID 368; in the data active = inhibition above about 50%
ROCK2 blocker – inhibitors of human Rho kinase 2 | inhibition, % at 6 µM | purified ROCK2, Kinase-Glo ATP depletion luminescence | 60,000 tested, 0.35% active;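 active = inhibition above the screen-wide mean inhibition plus 3 SD, cut at about 18% in these data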;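 also: plate controls were DMSO wells for no effect and Y-27632 control wells after no-enzyme background subtraction for full effect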
PKA inh – inhibitors of human protein kinase A; P17612; PKA Kemptide phosphorylation, Kinase-Glo ATP luminescence; inhibition, % at 6 µM; 65,000 tested, 0.1% active; AID 524;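 active = inhibition above the screen-wide mean inhibition plus 3 SD, cut at about 21% in these data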
MKP-1 inh – blocks human MKP-1 phosphatase activity | 65,000 tested, 0.15% active | P28562 | recombinant MKP-1, OMFP hydrolysis fluorescence | inhibition, %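 (compounds tested at a single concentration somewhere between 10 and 100 µM)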;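 active = inhibition above about 50%, limit read from the data; inconclusive = inhibition over screen mean plus 3 SD, below that limit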;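 also: 0% = DMSO max control wells and 100% = wells with enzyme stopped by NaOH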
JNK3 blocker – inhibitors of human JNK3 kinase; purified JNK3 kinase activity, HTS; inhibition, % at 8 µM; 60,000 tested, 0.61% active; in the data active = inhibition above about 17%;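 also: 0% = DMSO and 100% = reference inhibitor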
Target sequence (P53779 whole entry, looked up): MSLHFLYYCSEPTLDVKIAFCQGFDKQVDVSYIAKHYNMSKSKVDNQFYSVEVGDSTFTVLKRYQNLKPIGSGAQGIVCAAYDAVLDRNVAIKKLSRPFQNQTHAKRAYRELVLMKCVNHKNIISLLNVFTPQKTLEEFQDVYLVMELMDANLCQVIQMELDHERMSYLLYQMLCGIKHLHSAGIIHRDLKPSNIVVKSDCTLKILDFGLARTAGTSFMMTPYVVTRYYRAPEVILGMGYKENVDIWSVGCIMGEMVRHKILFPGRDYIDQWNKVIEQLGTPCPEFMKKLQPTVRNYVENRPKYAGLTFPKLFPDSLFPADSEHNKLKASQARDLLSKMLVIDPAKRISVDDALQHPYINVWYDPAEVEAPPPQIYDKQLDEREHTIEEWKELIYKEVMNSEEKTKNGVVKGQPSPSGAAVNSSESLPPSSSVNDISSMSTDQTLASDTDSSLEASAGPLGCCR
Hsp90 block – displaces geldanamycin probe from tumor Hsp90; inhibition, % at 30 µM; P07900; NCI-N417 lysate Hsp90, Cy3B-geldanamycin FP displacement; 64,000 tested, 0.35% active;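 active = inhibition above 50%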;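 also: 0% = tracer plus lysate wells and 100% = tracer alone without lysate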
Redox 05 DTT – redox cycling H2O2 generation, Cdc25B counter-screen; shares compounds with Cdc25B block; cell-free redox cycling H2O2 generation, 0.5 mM DTT; EC50, µM; 30 tested, 50% active; in the data active = EC50 below about 30 µM
Redox 1 DTT – redox cycling H2O2 generation, Cdc25B counter-screen | shares compounds with Cdc25B block | cell-free redox cycling H2O2 generation, 1 mM DTT | EC50, µM | 30 tested, under 10 active | AID 683; in the data active = EC50 below about 50 µM
Redox H2O2 – counter-screen for MKP-1 and MKP-3 probes: redox cycling H2O2 generation; shares compounds with MKP-1 inh; DTT, phenol red/HRP; EC50, µM; 60 tested, under 10 active; call rule not given here
Starred values were filed as active, the others as inactive; i = inactive; ? = inconclusive; . = not tested or not shown.

SMILES | Cdc25B block | ROCK2 blocker | PKA inh | MKP-1 inh | JNK3 blocker | Hsp90 block | Redox 05 DTT | Redox 1 DTT | others
[O-]/[N+](=C\c1ccncc1)c1ccccc1 | 64* | 6 | 5 | 64* | -1 | 26 | >50 | >50 | Redox H2O2=i
O=C(CSc1nc2c([nH]c3ccccc32)c(=O)n1-c1ccccc1)N1CCOCC1 | 5 | 4 | 2 | 7 | 3 | 0 | . | .
C1=CC2c3ccccc3NC(c3ccncc3)C2C1 (centres undefined) | 4 | 4 | 6 | -14 | -2 | -9 | . | .
Cc1ccc2c(c1)C1C=CCC1C(C(=O)O)N2 (centres undefined) | 51* | -4 | -4 | 20 | -8 | -25 | >50 | >50
N=c1ccn2c(n1)OC1[C@@H](O)[C@@H](CO)O[C@H]12 (some centres undefined) | . | . | . | . | . | -4 | . | .
COc1ccc2nccc(C)c2c1 | . | . | . | . | . | -1 | . | .
Cc1cccc(-n2ncc3c(NCc4cccs4)ncnc32)c1 | -6 | 5 | 7 | -7 | 22* | -3 | . | .
O=C(Cn1nnc(-c2ccccc2)n1)OCc1csc(-c2ccccc2)n1 | 5 | 3 | 7 | 0 | 1 | -2 | . | .
N=C1Sc2ccccc2C2=NCCCN12 | . | . | . | . | . | -2 | . | .
COc1ccc2noc3c2c1C(=O)c1ccccc1-3 | 97* | 6 | 14 | 79* | 15 | 39 | 27* | >50 | Redox H2O2=>50
Nc1cccc2cnccc12 | 81* | 26* | -6 | 6 | -6 | 63* | >50 | >50
Cc1ccc(C(=O)O[C@H](C(=O)O)[C@H](OC(=O)c2ccc(C)cc2)C(=O)O)cc1 (tested in a mixture with another compound) | . | . | . | . | . | -1 | . | .
Nc1nc(SCc2ccc([N+](=O)[O-])cc2)c2ncn([C@@H]3O[C@H](CO)[C@H](O)C3O)c2n1 (some centres undefined) | . | . | . | . | . | 46 | . | .
Cc1c(N=c2c(=O)c3ccccc3c2=O)c(=O)n(-c2ccccc2)n1C | 98* | 4 | -3 | 88* | -6 | 80* | 13* | 41* | Redox H2O2=>50
CN(C)C(N)=NCCC[C@H](N)C(=O)O | . | . | . | . | . | -4 | . | .
CCOC(=O)c1c(C)[nH]c2ccc(O)cc12 | -9 | 13 | 9 | -5 | 18* | -1 | . | .
COc1ccc(CNC(=O)COC(=O)c2n[nH]c3ccccc23)cc1OC | -1 | 7 | 8 | 8 | 14 | -5 | . | .
CC(=O)Nc1cc(OC(C)=O)c2nonc2c1OC(C)=O | 100* | 84* | 12 | -17 | 47* | 91* | 3.9* | 14*
Cc1cc(NC(=O)COC(=O)c2n[nH]c3ccccc23)no1 | -3 | 3 | 10 | 34 | 23* | -4 | . | .
OC[C@H]1O[C@@H](n2cnc3c(NCCc4ccccc4)ncnc32)C(O)[C@H]1O (some centres undefined) | . | . | . | . | . | 0 | . | .
Cc1ccc(Nc2cc(-n3nc(C)cc3C)ncn2)cc1 | 3 | -2 | -5 | 16 | 30* | -1 | . | .
CN=CC1=C(O)c2ccccc2C1=O | -11 | 6 | 9 | -18 | 5 | 0 | . | .
Cc1nn(-c2ccccc2)c2sc(C(=O)C(C#N)c3ccccn3)cc12 (centres undefined) | 34 | 5 | 9 | 28 | 10 | -3 | . | .
N#CC1=C(c2ccccc2)N=P(N2CCOCC2)(N2CCOCC2)N=C1N1CCOCC1 | -6 | . | 2 | 3 | . | . | . | .
CC(=O)CCc1c(C)[nH]c2ccccc2c1=O | -5 | 2 | -3 | 7 | 0 | 82* | . | .
O=S(=O)(c1ccc2c(c1)OCCO2)N1CCC(n2cnc3cc(F)ccc32)CC1 | 16 | 6 | 11 | 11 | 25* | -3 | . | .
Cc1ccnc(Nc2nc(-c3c(C)nc4sccn34)cs2)c1 | -7 | 4 | 6 | 5 | 34* | 7 | . | .
CCC(=O)N1CCN(CCN=Cc2c(O)n(C3CCCCC3)c(=O)n(C3CCCCC3)c2=O)CC1 | -6 | 2 | -3 | 37 | -14 | 0 | . | .
[O-]/[N+](=C\c1ccc(OC(F)F)cc1)c1ccccc1 | 73* | 9 | 7 | 65* | 7 | 2 | >50 | >50 | Redox H2O2=>50
COc1cccc2c1NC(C(=O)O)C1CC=CC21 (centres undefined) | 51* | 1 | 2 | 42 | -5 | -26 | >50 | >50
